{"source": "PubChem BioAssay"}
{"assay": "small-molecule microarray binders of probe aCHRDL2, primary screen, biochemical, biotinylated probe, 635/667 nm fluorescence (AID 1100)", "conditions": "higher = more signal"}
{"smiles": "C=CCC(OC(C)=O)[C@@H]1[C@@H](N(Cc2ccc(-c3ccccc3)cc2)C(=O)c2ccc(-c3ccccc3)cc2)c2cc(OCCCO)ccc2N1C(=O)c1ccc2ccccc2c1", "note": "(some centres undefined)", "composite z-score": 0.306}
{"smiles": "CCOC(=O)C[C@H]1[C@H](OC(=O)c2cc3ccccc3oc2=O)[C@@H](NC(=O)c2ccc3ccccc3n2)c2cc(OCCCO)ccc2N1C(=O)Cc1ccc(OC)cc1", "composite z-score": -0.427}
{"smiles": "Cc1ccc(S[C@]2(C(=O)NCC(F)(F)F)CC(=O)N(Cc3cc(C(F)(F)F)cc(C(F)(F)F)c3)[C@@H]2c2ccc(CO)cc2)cc1", "composite z-score": 0.532}
{"smiles": "COC(=O)[C@@]1(Cc2ccc(OC)cc2)[C@H]2c3cc(C(=O)N4CCCC4)n(CCc4c[nH]c5ccc(O)cc45)c3C[C@H]2CN1C(=O)c1ccccc1", "composite z-score": 1.2}
{"smiles": "NC(=O)[C@@]1(Cc2ccccc2)COC(c2ccc(OCCCO)cc2)=N1", "composite z-score": 0.836}
{"smiles": "COCCOC(=O)N1C(=O)[C@@]2(c3cc(C#CCCO)ccc31)[C@H](C(=O)Nc1nc3ccccc3s1)[C@H]1C(=O)O[C@H](c3ccccc3)[C@H](c3ccccc3)N1[C@@H]2c1ccc(O)cc1", "composite z-score": 0.355}
{"smiles": "COc1ccc([Si](C)(C)[C@@H]2[C@@H](CCO)O[C@]3(C(=O)N(Cc4ccccc4)c4ccc(N5CCOC5=O)cc43)[C@H]2C)cc1", "composite z-score": -0.0546}
{"smiles": "C=C(/C(=C/C[C@H](OC(C)=O)c1ccc(CO)o1)c1cnc2ccccc2c1)C(C)C", "composite z-score": -0.483}
{"smiles": "COC(=O)[C@@]1(Cc2ccccc2)[C@H]2c3cc(C(=O)N4CCCC4)n(CCc4ccccn4)c3C[C@H]2CN1C(=O)c1ccccc1", "composite z-score": 1.02}
{"smiles": "COCC(=C=CC[C@H](O)c1ccc(OCCO)cc1)CCO", "composite z-score": 0.273}
{"smiles": "CCOC(=O)C1=C[C@@H](C(C)(C)C)N(S(=O)(=O)c2ccc(C)cc2)[C@H]1c1cccc2ccccc12", "composite z-score": 0.562}
{"smiles": "C=CC[C@@]1(C(=O)NCCCOC)N=C(c2ccc(OCCCO)cc2)O[C@@H]1c1ccccc1", "composite z-score": 1.36}
{"smiles": "[N-]=[N+]=Nc1ccccc1C[C@]1(C(=O)NCCN2CCOCC2)COC(c2ccc(OCCCO)cc2)=N1", "composite z-score": 0.909}
{"smiles": "Cc1ccc(F)cc1S(=O)(=O)N[C@@H]1CCN(Cc2ccc(Br)cc2)C1", "composite z-score": -0.418}
{"smiles": "OCCCC1=CC(c2ccc(CN3CCCC3)cc2)N(Cc2cc3c(cc2Br)OCO3)CC1", "note": "(centres undefined)", "composite z-score": 0.732}
{"smiles": "COC(=O)C1=CC(CCCO)=CC(c2ccc(CN3CCCC3)cc2)N(Cc2cccc(OC(F)(F)F)c2)C=C1C(=O)OC", "note": "(centres undefined)", "composite z-score": 0.82}
{"smiles": "CC(CO)N1C(=O)[C@@H]2[C@H]3C(=O)OCC=C[C@H]3OC23C=CCN(Cn2nnc4ccccc42)C(=O)[C@@H]13", "note": "(some centres undefined)", "composite z-score": 0.238}
{"smiles": "CC(C)NC(=O)[C@@]1(c2ccc([N+](=O)[O-])cc2)CC(=O)N(C2CCCCC2)[C@@H]1c1ccc(CO)cc1", "composite z-score": 0.0339}
{"smiles": "O=C1CS(=O)(=O)C(c2cccc([N+](=O)[O-])c2)N1c1ccccc1", "note": "(centres undefined)", "composite z-score": 0.157}
{"smiles": "NC(=O)NCC#Cc1ccc2c(c1)[C@]1(C(=O)N2)[C@H](c2ccccc2OCCO)N2[C@H](c3ccccc3)[C@H](c3ccccc3)OC(=O)[C@H]2[C@@H]1C(=O)NC[C@H](O)c1ccccc1", "composite z-score": 0.699}
{"smiles": "CCCC[C@@H](O)C1=C(COc2ccccc2)C[C@H]2C(=O)N(Cc3ccccc3)C(=O)[C@H]2[C@H]1CO", "composite z-score": -0.195}
{"smiles": "COC(=O)[C@@]1(Cc2ccc(F)cc2)[C@H]2c3cc(C(=O)N(C)C)n(Cc4ccc(OC(F)(F)F)cc4)c3C[C@H]2CN1C(=O)c1ccccc1", "composite z-score": 0.183}
{"smiles": "COCCOC(=O)N1C(=O)[C@@]2(c3cc(C#CC4=CCCCC4)ccc31)[C@H](c1ccccc1OCCO)N1[C@H](c3ccccc3)[C@H](c3ccccc3)OC(=O)[C@H]1[C@@H]2C(=O)N1CCN(c2ncccn2)CC1", "composite z-score": -0.513}
{"smiles": "O=C1OCCC=C[C@H]2OC34C=CCN(c5ccc6ccccc6c5)C(=O)[C@H]3N(CCCO)C(=O)[C@@H]4C12", "note": "(some centres undefined)", "composite z-score": 0.637}
{"smiles": "CCCC=C(CCC)[C@@H](NS(=O)(=O)CC12CCC(CC1=O)C2(C)C)c1ccc(C(=O)OC)cc1", "note": "(some centres undefined)", "composite z-score": 0.143}
{"smiles": "CC(C)[Si](C#C[Si](C(C)C)(C(C)C)C(C)C)(O[C@H](c1ccccc1)c1cn(Cc2ccccc2)nn1)C(C)C", "composite z-score": -0.465}
{"smiles": "C[N+](C)(C)CCCC[C@@H]1NC(=O)[C@@H]2C[C@H](C(=O)NCCCCCCN)[C@H](c3cccc(OCCO)c3)N2C1=O", "composite z-score": 1.14}
{"smiles": "COC(=O)[C@@H]1N=C(c2ccc(OCCCO)cc2)O[C@@H]1C", "composite z-score": 0.795}
{"smiles": "Cc1ccc(N2C(=O)c3ccccc3[C@@H](C(=O)NCCCN(C)C)[C@@H]2c2ccc(CO)cc2)nc1", "composite z-score": 0.824}
